Test results taken from PubChem BioAssay.
Active and inactive are the calls of the source. Unless noted, how the calls were made is not given here.

Columns and labels:
[1] = A549 cell viability effects, profiling panel, calcein-AM fluorescence, 48 h, basal (AID 1162); settings: higher = more signal; further: test concentration not given here
[2] = adipocyte viability effects, profiling panel, cell-based, 3T3-L1 adipocytes, calcein-AM fluorescence, 48 h, basal (AID 1163); settings: 3T3-L1 adipocytes viability, higher = more signal; further: test concentration not given here
[3] = HepG2 cell viability effects, profiling panel, calcein-AM fluorescence, 48 h, basal (AID 1164); settings: higher = more signal; further: test concentration not given here
[4] = MM1S cell viability effects, profiling panel, calcein-AM fluorescence, 48 h, basal (AID 1165); settings: higher = more signal;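 further: viability of MM1S multiple myeloma cells under basal unstimulated conditions; test concentration not given here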
[5] = basal RPMI8226 viability, no added stimulus, profiling panel, cell-based, calcein-AM fluorescence, 48 h, PK04 Diversity Set (AID 1166); settings: RPMI8226 myeloma viability, higher = more signal;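 further: cells grown under basal conditions without added stimulus; test concentration not given here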
[6] = basal HepG2 mitochondrial membrane potential changes, profiling panel, cell-based, JC-1 fluorescence, 24 h, 100 nL compound (AID 1167); settings: higher = more signal; further: test concentration not given here
[7] = basal 3T3-L1 adipocyte mitochondrial potential changes, profiling panel, cell-based, JC-1 fluorescence, 3T3-L1 adipocytes, 24 h, 100 nL compound (AID 1168); settings: JC-1 mitochondrial fluorescence, higher = more signal, called active from +8 up or from −8 down; further: test concentration not given here
[8] = basal RPMI8226 mitochondrial membrane potential changes, profiling panel, cell-based, JC-1 fluorescence, 24 h, 100 nL compound (AID 1169); settings: RPMI8226 myeloma, JC-1 mitochondrial potential fluorescence, higher = more signal; further: test concentration not given here
[9] = basal MM1S mitochondrial membrane potential changes, profiling panel, cell-based, JC-1 fluorescence, 24 h, 100 nL compound (AID 1170); settings: higher = more signal; further: test concentration not given here
[10] = A549 lung cancer cell viability effects, profiling panel, resazurin fluorescence, 24 h, PK04 Diversity Set (AID 1171); settings: higher = more signal, called active from +8 up or from −8 down; further: test concentration not given here
[11] = HepG2 liver cancer cell viability effects, profiling panel, resazurin fluorescence, 24 h, PK04 Diversity Set (AID 1172); settings: higher = more signal; further: test concentration not given here
[12] = basal S. cerevisiae growth modulation, no modifier, primary screen, OD600, strain BY4716, 24 h, basal condition (AID 1173); settings: OD600, 24 h, higher = more signal, called active from +8 up or from −8 down
[13] = MM1S myeloma cell viability, profiling panel, resazurin fluorescence, basal, 24 h, PK04 Diversity Set (AID 1174); settings: higher = more signal, called active from +8 up or from −8 down;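 further: MM1S multiple myeloma cell line; test concentration not given here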
[14] = target: Dihydroorotate dehydrogenase (quinone), mitochondrial (Plasmodium falciparum (isolate 3D7)) (UniProt Q08210); test: PfDHODH enzyme inhibitors, primary screen, biochemical, C-terminal His tag, absorbance 600 nm (AID 1175); settings: DCIP absorbance 600 nm, higher = more signal, called active from +8 up or from −8 down;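 further: recombinant parasite enzyme with a five histidine tag at its C terminus; test concentration not given here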
Chain of Dihydroorotate dehydrogenase (quinone), mitochondrial (Plasmodium falciparum (isolate 3D7)) (Q08210 whole entry, looked up): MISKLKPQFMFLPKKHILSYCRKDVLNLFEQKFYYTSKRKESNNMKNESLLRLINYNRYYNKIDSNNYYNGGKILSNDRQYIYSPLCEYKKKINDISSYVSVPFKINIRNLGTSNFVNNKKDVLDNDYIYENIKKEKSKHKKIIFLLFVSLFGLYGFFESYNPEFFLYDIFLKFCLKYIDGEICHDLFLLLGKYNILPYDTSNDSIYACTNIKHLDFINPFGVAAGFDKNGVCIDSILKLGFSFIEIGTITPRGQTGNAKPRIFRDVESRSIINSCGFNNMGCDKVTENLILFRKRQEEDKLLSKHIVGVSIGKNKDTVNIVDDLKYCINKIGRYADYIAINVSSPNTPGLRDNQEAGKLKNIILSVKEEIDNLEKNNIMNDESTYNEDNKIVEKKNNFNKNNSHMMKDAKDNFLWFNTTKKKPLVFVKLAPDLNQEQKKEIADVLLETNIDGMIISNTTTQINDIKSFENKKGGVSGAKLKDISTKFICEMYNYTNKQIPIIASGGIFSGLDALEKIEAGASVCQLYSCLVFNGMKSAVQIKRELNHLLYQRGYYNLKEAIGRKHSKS

[15] = P. aeruginosa biofilm formation inhibitors, primary screen, strain PAO1, LB-PBS medium, absorbance 600 nm (AID 1176); further: test concentration not given here; settings: P. aeruginosa PAO1 growth/biofilm, A600, 12 h; higher = more signal
[16] = S. cerevisiae RM11-1a growth modifiers, primary screen, strain RM11-1a, OD600, basal, 24 h (AID 1177); settings: OD600, 24 h, higher = more signal, called active from +8 up or from −8 down;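 further: cultures grown under basal conditions with no added stressor; test concentration not given here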
[17] = E. coli acrAB mutant growth effects, primary screen, E. coli filamentation inducers, strain DRC39, OD650, 24 h (AID 1178); settings: higher = more signal, called active from +8 up or from −8 down;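 further: growth measured as culture turbidity by optical density at 650 nm; test concentration not given here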
[18] = E. coli acrAB mutant growth effects, primary screen, E. coli filamentation inducers, strain DRC39, OD650, 48 h (AID 1179);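 further: screen aims at cell division blockers that make cells filament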; settings: E. coli DRC39 delta-acrAB growth, higher = more signal, called active from +8 up or from −8 down
[19] = RPMI8226 myeloma cell viability, profiling panel, resazurin fluorescence, basal, 24 h, PK04 Diversity Set (AID 1180); settings: higher = more signal;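 further: RPMI8826 multiple myeloma cell line at 5000 cells per well; test concentration not given here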
[20] = target: E3 ubiquitin-protein ligase XIAP (Homo sapiens) (UniProt P98170); test: XIAP binders, primary screen, biophysical, small-molecule microarray, fluorescence 635 nm (AID 1181); settings: small-molecule microarray binding, higher = more signal;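 further: score merges 667 nm emission and signal to noise over triplicate slides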
Chain of E3 ubiquitin-protein ligase XIAP (Homo sapiens) (P98170 whole entry, looked up): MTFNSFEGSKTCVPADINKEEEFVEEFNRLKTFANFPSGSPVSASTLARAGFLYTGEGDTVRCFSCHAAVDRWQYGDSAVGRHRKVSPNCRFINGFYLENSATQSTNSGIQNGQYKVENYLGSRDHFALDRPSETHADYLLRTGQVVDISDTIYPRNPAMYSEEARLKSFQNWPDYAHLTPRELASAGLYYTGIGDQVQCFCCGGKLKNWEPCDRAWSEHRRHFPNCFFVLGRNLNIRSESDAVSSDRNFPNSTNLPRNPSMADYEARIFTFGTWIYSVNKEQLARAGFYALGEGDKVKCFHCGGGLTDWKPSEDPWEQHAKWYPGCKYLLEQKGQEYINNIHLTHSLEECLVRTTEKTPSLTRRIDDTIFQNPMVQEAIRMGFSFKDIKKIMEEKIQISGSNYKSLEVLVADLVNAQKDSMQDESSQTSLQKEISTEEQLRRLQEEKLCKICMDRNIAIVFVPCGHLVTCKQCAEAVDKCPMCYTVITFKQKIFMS

SMILES | z-score [1] | z-score [2] | z-score [3] | z-score [4] | z-score [5] | z-score [6] | z-score [7] | z-score [8] | z-score [9] | z-score [10] | z-score [11] | z-score [12] | z-score [13] | composite z-score [14] | z-score [15] | z-score [16] | z-score [17] | z-score [18] | z-score [19] | composite z-score [20]
C=CCC(OC(C)=O)[C@@H]1[C@@H](N(Cc2ccc(-c3ccccc3)cc2)C(=O)c2ccc(C)cc2)c2cc(OCCCO)ccc2N1C(=O)c1ccc2ccccc2n1 (stereo not given in full) | 3.36 | 0.389 | 1.85 | -0.68 | 1.28 | 3.31 | 0.285 (inactive) | 0.0312 | 1.96 | 1.87 (inactive) | 1.53 | -0.769 (inactive) | 1.3 (inactive) | -0.772 (inactive) | 0.833 (inactive) | -1.99 (inactive) | 2.06 (inactive) | 1.82 (inactive) | 0.924 | -0.0663
O=C1C2C=CC(C(O)c3ccc(Br)cc3)N(n3cnnc3)C2C(=O)N1Cc1ccccc1 (stereo not given) | -1.71 | -1 | -3.58 | -0.496 | -3.99 | -0.422 | 0.633 (inactive) | -0.212 | 0.00374 | 0.0637 (inactive) | -0.009 | -17.1 (active) | -0.381 (inactive) | -1.37 (inactive) | -0.184 (inactive) | -23 (active) | -0.999 (inactive) | -1.96 (inactive) | -0.396 | 1.33
C=CCC(OC(C)=O)[C@@H]1[C@@H](N(Cc2cc3ccccc3o2)C(=O)c2cccc3ccccc23)c2cc(OCCCO)ccc2N1C(=O)Cc1ccc2ccccc2c1 (stereo not given in full) | 0.206 | 0.753 | 0.381 | 0.791 | -1.08 | 2.07 | -0.858 (inactive) | 0.313 | -0.963 | -1.05 (inactive) | -0.902 | 0.272 (inactive) | -0.411 (inactive) | 0.449 (inactive) | -0.735 (inactive) | 0.481 (inactive) | -0.741 (inactive) | -0.973 (inactive) | -0.276 | -0.0703
COC(=O)C(CC#Cc1ccc2c(c1)[C@]1(C(=O)N2)[C@H](C(=O)N2CCCCCCC2)[C@H]2C(=O)O[C@H](c3ccccc3)[C@H](c3ccccc3)N2[C@@H]1c1ccccc1OCCO)C(=O)OC | -0.65 | 0.091 | 0.491 | -0.216 | -0.421 | 0.0896 | 1.09 (inactive) | -0.835 | -1.33 | 0.901 (inactive) | -0.198 | 0.946 (inactive) | -0.0924 (inactive) | -4.91 (inactive) | 1.22 (inactive) | 0.0478 (inactive) | -1.19 (inactive) | -0.513 (inactive) | 0.218 | 2.41
O=C(NCc1ccccc1)[C@@H]1c2ccccc2C(=O)N(Cc2cc(F)cc(C(F)(F)F)c2)[C@H]1c1ccc(CO)cc1 | 1.5 | -0.115 | 1.37 | 0.105 | -0.161 | 1.88 | 0.079 (inactive) | 0.79 | -0.511 | -0.811 (inactive) | -0.745 | -0.633 (inactive) | -0.569 (inactive) | 0.131 (inactive) | 0.472 (inactive) | -0.517 (inactive) | 0.771 (inactive) | 0.675 (inactive) | 0.127 | -0.0207
CN1C(=O)C2C(C1=O)C1C=C(c3ccc(CO)cc3)C2C(C2CC2)N1Cc1cc2c(cc1Br)OCO2 (stereo not given) | 0.302 | 0.575 | 1.81 | -0.387 | -1.75 | 3.74 | 0.673 (inactive) | -0.73 | -0.565 | -1.84 (inactive) | -0.698 | -2.01 (inactive) | -1.31 (inactive) | -2.33 (inactive) | 0.0061 (inactive) | -0.889 (inactive) | 0.101 (inactive) | -0.0102 (inactive) | -1.47 | 0.111
O=C1C2C=CC(C(O)c3ccc(-c4ccccc4)s3)N(Nc3ccccc3F)C2C(=O)N1c1ccccc1 (stereo not given) | -1.07 | -0.0797 | -0.297 | -0.0003 | -1.3 | -2.29 | -1.57 (inactive) | -0.35 | -0.0666 | -1.7 (inactive) | -1.5 | 0.025 (inactive) | -1.38 (inactive) | 0.853 (inactive) | 0.366 (inactive) | 1.19 (inactive) | -0.516 (inactive) | -0.795 (inactive) | -1.6 | 0.0101
CCCNC(=O)[C@@]1(C)c2ccccc2C(=O)N(Cc2cc(C(F)(F)F)cc(C(F)(F)F)c2)[C@H]1c1ccc(CO)cc1 | -0.283 | 0.531 | 0.0751 | 0.341 | -1.23 | 1.22 | -0.161 (inactive) | -0.0935 | -0.643 | 1.27 (inactive) | 0.597 | -0.991 (inactive) | 0.526 (inactive) | -0.241 (inactive) | 0.882 (inactive) | -0.563 (inactive) | 0.0099 (inactive) | -0.161 (inactive) | 0.73 | -0.212
C=C(CCCC)C(=O)CC[C@H](OC(C)=O)c1ccc(CO)o1 | -0.0395 | 1.87 | -0.576 | -1.65 | -0.0314 | 0.299 | 1.14 (inactive) | 0.0658 | 0.376 | -0.485 (inactive) | -0.658 | -0.948 (inactive) | 0.982 (inactive) | -1.66 (inactive) | -0.0221 (inactive) | 0.285 (inactive) | 0.668 (inactive) | -0.968 (inactive) | 0.496 | 0.343
